# Only some compounds are listed: those with a hit (about 0.7% of all), similar ones and a draw of the others.
# DUSP3 inh – inhibitors of human VHR1 phosphatase (DUSP3); P51452; recombinant VHR phosphatase, pNPP absorbance; inhibition, % at 13.3 µM; 290,000 tested, 0.52% active; AID 1654; in the data active = inhibition above about 50%
# Target sequence (P51452 whole entry, looked up): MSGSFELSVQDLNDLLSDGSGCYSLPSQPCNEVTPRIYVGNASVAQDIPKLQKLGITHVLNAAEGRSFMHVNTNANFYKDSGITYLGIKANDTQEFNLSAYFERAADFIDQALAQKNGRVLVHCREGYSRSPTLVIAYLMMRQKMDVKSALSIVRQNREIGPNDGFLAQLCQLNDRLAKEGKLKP
# FadD28 binding – blocks FadD28 binding to the bisubstrate probe. fluorescence polarization. inhibition, % at 12.5 µM. 360,000 tested, 0.22% active. AID 588549; in the data active = inhibition above about 8.5%, passing the limit was not always enough
# SARS 3CLpro inh – SARS-CoV 3CLpro protease inhibition | inhibition, % at 6 µM | recombinant SARS-CoV 3CLpro, quenched FRET peptide cleavage | 290,000 tested, 0.14% active | P0C6X7; in the data active = inhibition above about 12%
# Mtb hypoxia inh – inhibitors of hypoxia-regulated fluorescent reporter in Mycobacterium tuberculosis | M. tuberculosis hypoxia-regulated fluorescent reporter, fluorescence | 300,000 tested, 0.1% active | fluorescence inhibition, % (test concentration not listed); in the data active = fluorescence inhibition mostly above about 23%, no sharp cut-off; inactive = mostly below about 17%
# BioA inh – inhibitors of Mycobacterium tuberculosis BioA enzyme | purified M. tuberculosis BioA enzyme, plate reader | inhibition, % at 9.99 µM | 360,000 tested, 0.096% active; in the data active = inhibition above about 40%
# Numbers without * were called inactive; · = no result shown.
SMILES,DUSP3 inh,FadD28 binding,SARS 3CLpro inh,Mtb hypoxia inh,BioA inh
c1ccc2c(CCN3CCNCC3Cc3cccc4ccccc34)cccc2c1 (centres undefined),·,·,·,-6,·
Oc1c(N=Nc2ccc(F)cc2)ccc2ccccc12,10,-1,-4,·,-2
CCC(=O)Nc1cc2c(C)cc(=O)oc2cc1C,56*,0,1,·,1
CC(/C=N/NC(=O)c1cccs1)=C\c1ccco1,51*,-3,3,·,1
O=c1[nH]c(C2CCN(S(=O)(=O)c3ccc(S(=O)(=O)NC4CC4)cc3)CC2)nc2c1nnn2Cc1ccccc1,-17,-1,6,7,0
CCN1C(=c2sc(=C3C(=O)N(c4ccccc4)N=C3C)n(CC)c2=O)C=Cc2ccccc21,·,·,·,4,·
COc1ccc(C(=O)NCc2cc(C(C)C)no2)cc1OC1CCN(C(C)C)CC1,13,0,3,2,1
COc1ccc(Cl)cc1NC(=O)CSc1nc2sccc2c(=O)[nH]1,0,-3,-5,-1,·
COc1ccc2cc(C=NO)c(Cl)nc2c1,·,·,·,9,·
Cc1ccc(C(=O)NCCSCc2ccc(Cl)cc2Cl)cc1[N+](=O)[O-],-8,17*,7,2,·
COc1cc(/C=C2/C(=O)NN(c3ccc(C)c(Cl)c3)C2=O)cc([N+](=O)[O-])c1O,9,30*,8,5,1
CNCC(NCC(NCCCc1ccccc1)c1ccccc1)C(C)O (centres undefined),·,·,·,6,·
CCOC(=O)C1=C(C)Nc2ccccc2N=C1NC(=O)Cc1ccc(OC)cc1,51*,-1,-1,15,0
Cc1ccc(CSc2ccc(-c3ccco3)nn2)cc1,53*,-5,-1,-5,0
C(=N\N1CCOCC1)/c1ccsc1,57*,0,-3,·,1
COc1ccc(Cn2c(O)c(/C=N/NC(=O)c3cccnc3)c3ccccc3c2=O)cc1,15,14*,10,2,·
Cc1cc(Cl)c2oc(C(=O)N(CCO)Cc3ccccc3)c(C)c2c1,-35,-3,4,-4,3
CC(C)CCN1C(=O)c2ccc(-c3nc4ccccc4c(=O)o3)cc2C1=O,50*,0,-2,9,0
COc1ccc(CN2CCOCC2)cc1,52*,2,4,17,1
O=C1C2C(C=Cc3ccccc3)N3C(=O)CN(CC4CC4)C(=O)[C@@]3(Cc3ccccc3)C2C(=O)N1c1ccccc1 (some centres undefined),·,·,·,-3,·
Cc1ccc(C2C3C(=O)N(C)C(=O)C3C3C(=O)Nc4ccccc4C(=O)N32)cc1 (centres undefined),·,·,·,9,·
Cc1ccc(NC(=O)CNc2ccccc2N2CCCC2=O)cc1S(=O)(=O)N1CCCCC1,·,42*,·,-4,0
COc1cccc(NC(=O)Cn2c(=O)oc3ccccc32)c1,19,39*,0,3,·
O=c1c2c(-c3ccccc3)csc2nc2c3ccccc3c(NCCN3CCOCC3)nn12,22,-25,-4,41*,·
CC1CCN(C(=O)N2c3ccccc3Sc3ccccc32)CC1,8,-5,4,·,-1
SMILES,DUSP3 inh,FadD28 binding,SARS 3CLpro inh,Mtb hypoxia inh,BioA inh
O=S(=O)(Nc1nc(-c2sccc2Cl)cs1)c1cc(Cl)ccc1Cl,23,24*,6,9,15
O=C(N/N=C/c1c(O)n(-c2ccccc2Cl)c(=O)c2ccccc12)c1cccnc1,15,7,5,-9,·
CCC(C)n1c(NC(=O)c2ccccc2)c(C#N)c2nc3ccccc3nc21 (centres undefined),58*,3,-3,·,-1
CCCCCCCSc1nsc(N)n1,57*,-1,-1,11,3
CCCc1nnc(NC(=O)c2c(O)c3cccc4c3n(c2=O)CC4)s1,-1,·,·,56*,·
CC1COC(=O)C(Cc2ccc(F)cc2)CC=CCC(CC(=O)NC(CO)Cc2ccccc2)C(=O)N1 (centres undefined),·,·,·,11,·
O=C(O)CCCN1C(=O)/C(=C/C=C/c2ccco2)SC1=S,21,19*,0,23,·
CC1CCN(CC(O)CN2c3ccccc3Sc3ccccc32)CC1 (centres undefined),58*,-2,-3,4,-2
COC(=O)CSc1nc2ccccc2n1CC(=O)N(C(C)C)C(C)C,52*,0,-8,7,-2
O=C(COc1ccccc1)N=C1SC2CS(=O)(=O)CC2N1Cc1ccccc1 (centres undefined),60*,-3,2,8,-1
COc1ccc(CCNC(=O)CC(C)=NNC(=O)COc2ccc(C)cc2Br)cc1OC,·,·,·,12,·
CC(=NNC(=O)c1ccc(CSc2nc(C)cc(C)n2)cc1)c1ccco1,·,·,·,-3,·
Cc1ccc(SCC(=O)Nc2nnc(C(C)(C)C)s2)cc1,54*,-1,1,7,0
CC1CCCCN1CCCNC(=O)CN1C(=O)c2cccnc2Oc2ccccc21 (centres undefined),56*,-2,-1,0,·
COC(=O)C1=C(c2cc3ccccc3s2)CC2CCC1N2C(=O)N1CCOCC1 (centres undefined),·,·,·,0,·
Cc1c(C(=O)NN=Cc2ccoc2)cccc1[N+](=O)[O-],·,·,·,-1,·
C=CCC(CC(=O)N(CCO)Cc1ccccc1)C(=O)NCC(OC(=O)C(CC=C)CC(=O)OC(C)(C)C)c1ccccc1 (centres undefined),·,·,·,10,·
O=C1NC(Cc2ccccc2)C(=O)N2C1C[C@]1([C@]34CC5C(=O)NC(Cc6ccccc6)C(=O)N5C3Nc3ccccc34)c3ccccc3NC21 (some centres undefined),·,·,·,9,·
Cc1ccc(-c2nc(Nc3ccc(O)cc3)c3ccccc3n2)cc1,51*,1,6,18,0
CCOc1ccc(S(=O)(=O)NCCc2cn3ccccc3n2)cc1,26,-1,3,4,-1
Cc1cc(C(=O)c2ccc(Cl)cc2)c(NC(=O)CCl)s1,4,-4,6,18,·
CCOC(=O)N1C2=NC(C(=O)OC)=C(C(=O)OC)C3N(C)c4ccc(OC)cc4[C@]23CC1C(=O)OC (some centres undefined),·,·,·,12,·
OCCN(Cc1ccccc1)c1ncnc2sccc12,51*,-2,-4,19,4
[O-][n+]1c2ccccc2c2n1CCN1CCOC21c1ccc(Cl)cc1 (centres undefined),·,1,·,66*,0
COc1ccc(C2CC(=O)C=C(c3ccc(Br)c4ccccc34)C2)cc1 (centres undefined),·,·,·,16,·
SMILES,DUSP3 inh,FadD28 binding,SARS 3CLpro inh,Mtb hypoxia inh,BioA inh
Cc1ccc(C#N)c(SCCN2CCCCC2)n1,52*,·,-1,6,0
O=C(Nc1cc(Cl)ccc1Cl)C1Cc2ccccc2OC1=NO (centres undefined),·,·,·,4,·
O=C(CNC(=O)c1ccc(Br)cc1)NN=Cc1cccnc1,·,·,·,-1,·
COc1cccc(NC(=O)c2cc(Cl)nnc2Cl)c1,15,0,7,-1,·
CCCCCCCC(=O)OCC(O)CO (centres undefined),16,-3,-4,·,0
C/C(CC(=O)NCc1ccco1)=N\NC(=O)c1ccc(Cl)cc1Cl,52*,-1,3,·,·

# Bioassay records as filed in PubChem.
